Measurements as given in PubChem BioAssay (NCI).
Values joined by “and” are separate entries in the source; they are usually repeats but may differ in a detail not shown here. Equal values may be shown once. About 83,000 compounds went through this panel and 20% of them were active in at least one assay; those are over-represented in the sample as a whole.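 Growth was measured after 48 h exposure to one concentration of compound in 96-well plates. Values under 10 count as active.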 Active and inactive are the calls of the source.

tested on: UACC-62 melanoma; test: NCI-60 one-dose screen, 48 h (100 = growth as untreated, 0 = no growth, -100 = all killed); conditions: 0.0025 µM
Method: Growth inhibition of the UACC-62 human tumor cell line is measured as a screen for anti-cancer activity. Cells are grown in 96 well plates and exposed to the test compound for 48 hours. Compounds are tested at a single concentration, which is 10^-5 M for most compounds. The reported endpoint is percent growth (GI% or GIPRCNT), where numbers from 0 - 100% represent growth inhibition, and numbers from -100% - 0 represent cell death. For example, a value of 40 represents 60% growth inhibition. A value of 0 means no net growth occurred over the course of the experiment. A value of -40 indicates 40% of cells at the beginning of the experiment died by the end of the experiment. A value of -100 means all cells are dead at the end of the experiment.
NCI-60 Human Tumor Cell Lines Screen was performed using the standard one-dose NCI protocol, which is described in more detail at https://dtp.cancer.gov/discovery_development/nci-60/default.htm.
Compounds with GIPRCNT values below 10 were considered active. Activity score was based on GIPRCNT using the following formula: […]
Score is 0 for GIPRCNT values of 100 or above, 50 for GIPRCNT values of 0, and 100 for GIPRCNT values of -100.

Compound	growth
COc1cccc2c1C(=O)c1c(O)c3c(c(O)c1C2=O)C[C@@](O)(C(=O)CO)C[C@@H]3OC1CC(N)C(O)C(C)O1 (stereo not given in full)	97.5% (inactive)

same assay, conditions: 1 µM

Compound	growth
COc1cccc2c1C(=O)c1c(O)c3c(c(O)c1C2=O)C[C@@](O)(C(=O)CO)C[C@@H]3OC1CC(N)C(O)C(C)O1 (stereo not given in full)	14.8% (inactive)

same assay, conditions: 10 µM

Compound	growth
CS(=O)(=O)OC1CC(n2ccc(=O)[nH]c2=O)OC1COC(c1ccccc1)(c1ccccc1)c1ccccc1 (stereo not given)	97.7% (inactive)
COC(=O)C1=COC(C)C2C[n+]3ccc4c([nH]c5ccccc54)c3CC12 (stereo not given)	91.1% (inactive) and 83.1% (inactive)
COc1cccc2c1C(=O)c1c(O)c3c(c(O)c1C2=O)C[C@@](O)(C(C)=O)C[C@@H]3OC1CC(N)C(O)C(C)O1 (stereo not given in full)	-71.8% (active)
CCN(CC)c1ccc(NC(C(=O)c2ccccc2)c2ccccc2)cc1 (stereo not given)	28.3% (inactive)
CCCCCCCCCCCCCCCCCCOCC(COP(=O)([O-])OCC[N+](C)(C)C)OC (stereo not given)	73.3% (inactive)
Cc1nc(N=C(N)N)nc2ccc3ccccc3c12	-20.9% (active)
CO[C@H](C(=O)[C@@H](O)[C@@H](C)O)[C@@H]1Cc2cc3cc(OC4CC(OC5CC(O)C(O)C(C)O5)C(O)C(C)O4)c(C)c(O)c3c(O)c2C(=O)[C@H]1OC1CC(OC2CC(OC3CC(C)(O)C(O)C(C)O3)C(O)C(C)O2)C(O)C(C)O1 (stereo not given in full)	-58.6% (active)
CCCCCCCCCCCC[N+](C)(C)Cc1ccccc1	-41.2% (active)
OCC1OC(n2cnc3c(=S)nc[nH]c32)C(O)C1O (stereo not given)	92.3% (inactive) and 26.7% (inactive)
COc1ccc(CC(=O)c2ccc(O)cc2O)cc1	120% (inactive)
Nc1ccc2cc3ccc(N)cc3nc2c1	109% (inactive) and -35.5% (active)
O=C(/C=C/c1cccnc1)c1ccccc1	103% (inactive)
COc1cccc2c1C(=O)c1c(O)c3c(c(O)c1C2=O)C[C@@](O)(C(=O)CO)C[C@@H]3OC1CC(N)C(O)C(C)O1 (stereo not given in full)	-60% (active)
NC1=C(Cl)C(=O)c2ccccc2C1=O	-41.4% (active)
Nc1c2ccccc2nc2ccccc12	13.9% (inactive) and 36.3% (inactive) and 27.3% (inactive)
OCC(O)C(O)C(O)C(/C=N/Nc1ccccc1)=N/Nc1ccccc1 (stereo not given)	43.6% (inactive)
O=c1ccn(C2CC(O)C(COC(c3ccccc3)(c3ccccc3)c3ccccc3)O2)c(=O)[nH]1 (stereo not given)	82.6% (inactive)

Compound	growth
O=[N+]([O-])C1=C(c2ccccc2)SC=C(c2ccccc2)S1	54.5% (inactive)
NNc1ccc2ccccc2c1	78% (inactive) and 99.9% (inactive)
CC(=O)Nc1cc(C)ccc1C	98.3% (inactive)
O=C(/C=C/c1ccccn1)c1ccccc1	82.4% (inactive)
CC1=CC(C)=Nc2ccc(Cl)cc2N1	103% (inactive)
C[n+]1c2cc(N)ccc2cc2ccc(N)cc21	-30.5% (active) and -37% (active) and -78.6% (active)
CCCCCCCCCCCCSC(=NC)NC	-58.4% (active) and 61.4% (inactive)
CC(C)(C)CC(C)(C)c1ccc(OCCO)cc1	106% (inactive)
O=C1NC(=O)c2cc([N+](=O)[O-])ccc21	102% (inactive)
CCC(C)(C)c1cc(O)c(C(C)(C)CC)cc1O	35.4% (inactive)
CSC1SCC2C(=O)N(C)C(C(C)C)C(=O)OCC(NC(=O)c3cnc4ccccc4n3)C(=O)NC(C)C(=O)N(C)C1C(=O)N(C)C(C(C)C)C(=O)OCC(NC(=O)c1cnc3ccccc3n1)C(=O)NC(C)C(=O)N2C (stereo not given)	-77% (active)
N=S(c1ccccc1[N+](=O)[O-])c1ccccc1[N+](=O)[O-]	67.9% (inactive)
CCO/C=C1\SC(=S)N(c2cccc(O)c2)C1=O	103% (inactive)
Cc1cc(O)c(C(C)C)cc1Cl	103% (inactive)
NNc1c2ccccc2nc2ccccc12	45.2% (inactive)
Nc1nc(=S)c2ncn(C3OC(CO)C(O)C3O)c2[nH]1 (stereo not given)	102% (inactive) and 0.101% (active)
CCCC1CCC(=C2C(=O)CCC2=O)O1 (stereo not given)	86.8% (inactive) and 93.7% (inactive)

same assay, conditions: 50 µM

Compound	growth
COc1cccc2c1C(=O)c1c(O)c3c(c(O)c1C2=O)C[C@@](O)(C(C)=O)C[C@@H]3OC1CC(N)C(O)C(C)O1 (stereo not given in full)	-98.9% (active) and -100% (active)

same assay, conditions: 100 µM

Compound	growth
CC(C)C1=C(O)C2=C(C(=O)C1=O)C1(C)CCCC(C)(C)C1CC2O (stereo not given)	-73.2% (active) and -96.5% (active)
COC(=O)C1=COC(C)C2C[n+]3ccc4c([nH]c5ccccc54)c3CC12 (stereo not given)	52.7% (inactive) and 32.5% (inactive)
O=c1ccn(C2CC(O)C(COC(c3ccccc3)(c3ccccc3)c3ccccc3)O2)c(=O)[nH]1 (stereo not given)	29.8% (inactive)
